Screens as filed in PubChem.
VACV mCherry inh: inhibitors of vaccinia virus infection (mCherry reporter signal); Potency, µM (titrated, usually from 36.5 µM), actives largely listed as inhibitors; hit rate 0.63% among 310,000; Vaccinia virus mCherry reporter infection, fluorescence; calls by dose curve; tested in A549 cells; also: nearly all actives have a fitted effect of over 35% in size
AmpC inh no detg: inhibitors of E. coli AmpC beta-lactamase without detergent | P00811 | AmpC nitrocefin hydrolysis, absorbance 480 nm, 0.0001% Triton | Potency, µM (titrated, usually from 57.1 µM), most hits filed as inhibitors | hit rate 0.52% among 330,000; also: nearly all actives have a fitted effect of over 20% in size
Target sequence (P00811 whole entry, looked up): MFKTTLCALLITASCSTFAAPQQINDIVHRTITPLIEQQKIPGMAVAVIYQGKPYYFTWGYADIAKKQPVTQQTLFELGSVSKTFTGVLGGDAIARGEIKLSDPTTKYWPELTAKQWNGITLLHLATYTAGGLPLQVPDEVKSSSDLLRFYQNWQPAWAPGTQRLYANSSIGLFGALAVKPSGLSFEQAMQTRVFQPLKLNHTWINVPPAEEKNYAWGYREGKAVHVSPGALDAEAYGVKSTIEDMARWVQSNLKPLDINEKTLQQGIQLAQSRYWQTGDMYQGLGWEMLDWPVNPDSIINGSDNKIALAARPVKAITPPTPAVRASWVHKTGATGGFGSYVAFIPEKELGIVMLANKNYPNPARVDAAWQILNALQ
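AmpC (5.3 nM in the dispensed reagent) in 20 mM phosphate pH 7.0 with 0.01% (detergent screen) or 0.0001% Triton X-100 was preincubated with compounds for 15 min at room temperature. Nitrocefin was then added from an 800 uM solution, and hydrolysis was followed at 480 nm.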
AmpC detergent: AmpC beta-lactamase inhibition with detergent present | P00811 | AmpC hydrolysis of nitrocefin, absorbance 480 nm, 0.01% Triton | Potency, µM (doses to about 114 µM), most hits filed as inhibitors | hit rate 0.041% among 370,000 | AID 485294; also: nearly all actives have a fitted effect of over 25% in size
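AmpC (5.3 nM in the dispensed reagent) in 20 mM phosphate pH 7.0 with 0.01% (detergent screen) or 0.0001% Triton X-100 was preincubated with compounds for 15 min at room temperature. Nitrocefin was then added from an 800 uM solution, and hydrolysis was followed at 480 nm.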
Vaccinia Venus: inhibitors of vaccinia virus (Venus reporter). Vaccinia virus Venus reporter expression, fluorescence. Potency, µM (highest dose often 36.5 µM), usual class: inhibitors. hit rate 0.46% among 330,000; calls by dose curve; tested in A549 cells; also: nearly all actives have a fitted effect of over 30% in size
A number is an active result. Sampled rows, rich in hits. Any-hit rate of the full collection: about 1.1%. Unless noted, calls follow the shape of the dose curve; as a rule, active = well fitted curve in the direction sought with a large enough effect; inconclusive = small, poorly fitted or top-dose-only effect, or another doubt; inactive = no such curve, though single readings can be large; an effect the other way counts as inactive or inconclusive.

Results for CCCCCCCCCCn1c2c(c(=N)c3c1CCC3)CCC2 ?
VACV mCherry inh: 13µM; AmpC inh no detg: inactive; AmpC detergent: inactive; Vaccinia Venus: 10µM

Results for COc1ccccc1C1CN(Cc2c(C)nn(C)c2Cl)Cc2ccccc2O1 (stereo unspecified) ?
VACV mCherry inh: inactive; Vaccinia Venus: inactive

What do the screens show for `CCCCN1CC[C@H]2C=CC[C@@H](C(=O)NCc3cccnc3)[C@H]2C1=O`?
VACV mCherry inh: inactive; Vaccinia Venus: inactive

Results for O=C(Nc1cccc(Cl)c1)c1c(NC(=O)C(F)(F)F)sc2c1CCCC2 ?
VACV mCherry inh: 13µM; AmpC detergent: inactive; Vaccinia Venus: inconclusive

Results for CCCCNc1c(-c2ccc(SC(C)CC)cc2)nc2cnccn12 (stereo unspecified) ?
VACV mCherry inh: 31.6µM; AmpC inh no detg: inactive; Vaccinia Venus: 22.4µM

How did CC(C)c1ccc(NC(=O)Nc2nc(C(N)COCc3ccccc3)cs2)cc1 (stereo unspecified) do in these assays?
VACV mCherry inh: inconclusive; Vaccinia Venus: 11µM

What do the screens show for `O=C1/C(=C/c2ccncc2)CCC/C1=C\c1ccncc1`?
VACV mCherry inh: 10µM; AmpC inh no detg: inactive; AmpC detergent: inconclusive; Vaccinia Venus: 11.2µM

Results for O=C(N/N=C/c1c(O)ccc2ccccc12)c1cccnc1 ?
VACV mCherry inh: inconclusive; AmpC inh no detg: inactive; AmpC detergent: inactive; Vaccinia Venus: inactive

How did COCCCNC(=S)NC1CC2CCCC(C1)N2Cc1ccco1 (stereo unspecified) do in these assays?
VACV mCherry inh: inactive; AmpC inh no detg: 1.8µM; AmpC detergent: inactive; Vaccinia Venus: inactive

Results for O=C(NC(Nc1ncc(S(=O)(=O)c2ccc([N+](=O)[O-])cc2)s1)(C(F)(F)F)C(F)(F)F)c1ccc(Cl)cc1 ?
VACV mCherry inh: 17.8µM; AmpC inh no detg: inactive; AmpC detergent: inactive; Vaccinia Venus: inconclusive

How did Cc1cc(C)n(-c2cccc(C(=O)NCC3Cc4cccc(-c5cccnc5)c4O3)c2)n1 (stereo unspecified) do in these assays?
VACV mCherry inh: inactive; Vaccinia Venus: inactive

What do the screens show for `Cc1cc(/C=C2\SC(=S)NC2=O)c(C)n1-c1ccc(O)cc1`?
VACV mCherry inh: inconclusive; AmpC inh no detg: 11.2µM; AmpC detergent: inactive; Vaccinia Venus: inactive

What do the screens show for `COc1cc(OC)c(C(=O)C=Cc2ccc(OC)c(OC)c2)c(OC)c1`?
VACV mCherry inh: 10µM; Vaccinia Venus: inconclusive

What do the screens show for `CCOC(=O)C1CCCN(C(=O)Cn2cnc3c2c(=O)n(C)c(=O)n3C)C1` (stereo unspecified)?
AmpC inh no detg: inactive; AmpC detergent: inactive

What do the screens show for `CCC1=C(CC2NCCc3ccccc32)CC2c3cc(OC)c(OC)cc3CCN2C1` (stereo unspecified)?
VACV mCherry inh: 3.55µM; Vaccinia Venus: 3.55µM

Results for CC(C)c1c(C(=O)N2CCN(CCO)CC2)cnn1-c1nccc(-c2cccs2)n1 ?
VACV mCherry inh: inactive; Vaccinia Venus: inactive

What do the screens show for `CNC[C@H](CC1CCCCC1)NC[C@H](Cc1ccccc1)NCCC12CC3CC(CC(C3)C1)C2`?
VACV mCherry inh: inconclusive; AmpC inh no detg: inactive; AmpC detergent: inactive; Vaccinia Venus: 10µM

Results for O=C(O)c1ccc(NC2=C/C(=N/S(=O)(=O)c3cccs3)c3ccccc3C2=O)cc1 ?
VACV mCherry inh: inactive; Vaccinia Venus: inactive

Results for O=C1CSC(=S)N1/N=C/c1ccc2c(c1)OCCO2 ?
VACV mCherry inh: inactive; AmpC inh no detg: inactive; AmpC detergent: inactive; Vaccinia Venus: inactive

How did Cc1ccccc1C(=O)NC(C)C(c1cccs1)N1CCOCC1 (stereo unspecified) do in these assays?
VACV mCherry inh: inactive; AmpC inh no detg: 2.82µM; AmpC detergent: inconclusive; Vaccinia Venus: inactive

What do the screens show for `Cc1sc(N/N=C/C=C/c2ccccc2)nc1-c1ccccc1`?
VACV mCherry inh: 3.5µM; AmpC inh no detg: inactive; AmpC detergent: inactive; Vaccinia Venus: inconclusive

Results for COc1ccc(-c2cc3nc(-c4ccccc4)cc(N4CCC(O)CC4)n3n2)cc1 ?
VACV mCherry inh: inactive; AmpC inh no detg: inactive; AmpC detergent: inactive; Vaccinia Venus: inactive

What do the screens show for `Cc1cc(SCC(=O)N/N=C/c2ccc(O)c(O)c2O)c(C)cc1Br`?
VACV mCherry inh: 13µM; AmpC inh no detg: 18µM; AmpC detergent: inactive; Vaccinia Venus: inconclusive

Results for Cc1nn(CC(=O)N2CCC(N3CCCCC3)CC2)c(=O)c2c1sc1ccccc12 ?
AmpC inh no detg: inactive; AmpC detergent: inactive

Results for O=C(NNC(=O)C12CC3CC(CC(C3)C1)C2)c1ccccc1O ?
VACV mCherry inh: 10µM; AmpC inh no detg: inactive; AmpC detergent: inactive; Vaccinia Venus: inconclusive

Results for CCN(CC)c1ccc(-c2nnc(SCC(=O)NCc3ccco3)n2CC)cc1 ?
VACV mCherry inh: inactive; Vaccinia Venus: inactive

What do the screens show for `CC(C)c1c(C(=O)N(C)C2CCN(C)CC2)cnn1-c1nccc(-c2ccco2)n1`?
VACV mCherry inh: inactive; Vaccinia Venus: inactive

How did CCOC(=O)c1c(/N=C/c2ccccc2O)sc2c1CCC2 do in these assays?
VACV mCherry inh: inactive; AmpC inh no detg: inactive; AmpC detergent: inactive; Vaccinia Venus: inactive

Results for O/N=C(/C[n+]1cccc(Br)c1)c1ccc2ccccc2c1 ?
VACV mCherry inh: inactive; Vaccinia Venus: inactive

Results for O=C(c1ccc(Cn2cc(Br)cn2)o1)n1cccn1 ?
VACV mCherry inh: inactive; AmpC inh no detg: 0.5µM; AmpC detergent: inactive; Vaccinia Venus: inactive

How did Cc1cc[n+](CCC2CCCCC2)c2ccccc12 do in these assays?
VACV mCherry inh: inconclusive; Vaccinia Venus: inactive

Results for CC(C)=CCC/C(C)=C/CNC(=O)C[C@H]1C[C@H](C(=O)N(C(C)C)C(C)C)[C@@]2(C)c3[nH]c4cc(-c5ccco5)ccc4c3CCN2C1=O ?
VACV mCherry inh: 10µM; AmpC inh no detg: inactive; Vaccinia Venus: inconclusive

What do the screens show for `N#CCC(=O)Nc1ccc(C(=O)OCC(=O)Nc2cccc(C(F)(F)F)c2)cc1`?
VACV mCherry inh: inactive; AmpC inh no detg: 16µM; AmpC detergent: inconclusive; Vaccinia Venus: inactive

What do the screens show for `O=C(CC1SC(=O)N(c2ccccc2)C1=O)Nc1cccc2ccccc12` (stereo unspecified)?
VACV mCherry inh: inconclusive; AmpC inh no detg: 17.8µM; AmpC detergent: inactive; Vaccinia Venus: inactive

Results for O=C(NC(=S)Nc1ccc(-c2ccc(CO)o2)cc1)c1cccs1 ?
VACV mCherry inh: inactive; AmpC inh no detg: 10µM; AmpC detergent: inactive; Vaccinia Venus: inactive

Results for Nc1nc(-c2ccc(-c3ccccc3)cc2)cs1 ?
VACV mCherry inh: inconclusive; AmpC inh no detg: inactive; AmpC detergent: inactive; Vaccinia Venus: inconclusive

Results for O=C(NCCc1ccncc1)c1cnn(-c2ncc3c(n2)-c2ccccc2CCC3)c1C1CC1 ?
VACV mCherry inh: inactive; Vaccinia Venus: inactive
